Bioassay records (PubChem)
GIRK2 activator: Activates human GIRK2-containing potassium channels. HEK293 GIRK2/NPY4 cells, thallium flux fluorescence. AID 1259324. P48051. 34,000 tested, under 10 active. activation (% efficacy), % for hits at 75 µM;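 active = primary screen hit, no activity in plain HEK293 cells, and in GIRK2-only cells above 5% efficacy rising with concentration; inactive = the rest, including fluorescent compounds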;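 note: efficacy is normalized control-subtracted fluorescence 15 s after thallium addition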
Target sequence (P48051 whole entry, looked up): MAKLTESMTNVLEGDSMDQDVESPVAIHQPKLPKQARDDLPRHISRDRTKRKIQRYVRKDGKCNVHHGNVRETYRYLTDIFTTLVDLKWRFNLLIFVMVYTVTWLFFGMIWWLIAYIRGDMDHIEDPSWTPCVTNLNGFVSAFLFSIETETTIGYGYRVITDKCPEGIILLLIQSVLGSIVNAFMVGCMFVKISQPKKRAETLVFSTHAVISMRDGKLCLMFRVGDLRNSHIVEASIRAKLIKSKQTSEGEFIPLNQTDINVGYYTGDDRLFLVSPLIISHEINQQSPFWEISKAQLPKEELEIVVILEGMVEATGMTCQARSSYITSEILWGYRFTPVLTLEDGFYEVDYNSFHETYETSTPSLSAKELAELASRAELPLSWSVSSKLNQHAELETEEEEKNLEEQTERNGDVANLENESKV
AMPAR-TARP mod: GluA2-stargazin AMPA receptor complex modulation. HEK293 GluA2+stargazin, membrane potential dye (FDSS), glutamate EC50; hits were called plate by plate, in both directions. calls only at 30 µM. 40,000 tested, 3.5% active;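 active = any of four per-well response measures lying three or more SD from its plate-wide compound average, in either direction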
Calls only; 0 = inactive; - = no result shown; + = active, no number. Shown is part of a subset that was picked to be rich in hits.

SMILES | GIRK2 activator | AMPAR-TARP mod
CCOC(=O)CSc1ccc(NC(=O)c2ccccc2F)nn1 | 0 | -
O=C(Nc1ccc([N+](=O)[O-])cc1)C(=O)N1CCC(O)CC1 | - | 0
COc1ccc(OCC(=O)NCCc2ccc(OC)c(OC)c2)cc1 | 0 | 0
Cc1c(C)n2c3c(=O)n(CC(N)=O)c(=O)n(C)c3nc2n1C(C)C | 0 | 0
COC(=O)c1sccc1S(=O)(=O)N(CC(=O)Nc1ccc(OC)cc1)c1ccccc1 | 0 | 0
CCn1c(N=Nc2c(O)[nH]c3ccccc23)nc2c1c(=O)[nH]c(=O)n2C | - | 0
CC(=O)Nc1ccc(-c2ccsc2)cc1NC(=O)Nc1cccs1 | 0 | -
COCCNC(=O)COc1ccc(-c2ccccc2)cc1Br | 0 | 0
COc1cc([N+](=O)[O-])ccc1NC(=O)c1ccc(=O)n(Cc2ccc(F)cc2)c1 | 0 | +
O=C(NCC1(c2cccs2)CC1)Nc1cccc(C(F)(F)F)c1 | 0 | 0
CNC(=O)c1nsc(C(=O)NCc2cccc(C(F)(F)F)c2)c1N | 0 | 0
CC(NC(=O)C(=O)NCc1nc(-c2ccccc2)no1)c1ccccc1 (stereo not drawn) | 0 | 0
Cc1cc(NC(=O)C(=O)NCC(O)(c2ccco2)C2CC2)no1 (stereo not drawn) | 0 | 0
Cc1ccc(C)c(N2C(=O)N(Cc3ccccc3F)C3CS(=O)(=O)CC32)c1 (stereo not drawn) | 0 | +
CC1CN(C)CCN1CC1CCN(C(=O)c2ccc(Cl)cc2)CC1 (stereo not drawn) | 0 | 0
COc1cccc(-c2nnc3ccc(OCCNC(=O)CC(C)(C)C)nn23)c1 | 0 | 0
O=C(Cc1csc(Nc2ccccc2)n1)NCc1ccc(F)cc1 | 0 | 0
CC(C(=O)Nc1ccc(Cl)c(Cl)c1)N1C(=O)C2CC=C(Cl)CC2C1=O (stereo not drawn) | - | +
COC(=O)c1c(NC(=O)c2cc(C)no2)sc2c1CC(C)(C)NC2(C)C | 0 | -
O=C(Nc1ccc([N+](=O)[O-])cc1)C1CCN(c2ccc(-c3ccc(F)cc3)nn2)CC1 | 0 | 0
COc1ccc(NC(=O)c2ccc(=O)n(Cc3cccc([N+](=O)[O-])c3)c2)cc1OC | 0 | 0
Cn1c(=O)c2cc(C(=O)NCCCn3ccnc3)sc2n(C)c1=O | 0 | +
Cc1cccc(NC(=O)c2ccc(S(=O)(=O)c3ccc(Br)cc3)nc2)c1C | 0 | -
COc1ccc(S(=O)(=O)Nc2nc(CCC(=O)Nc3ccc(OC)cc3OC)cs2)cc1 | 0 | 0
CCNc1cc(C)nc(NCCNC(C)=O)n1 | 0 | -
SMILES | GIRK2 activator | AMPAR-TARP mod
CCc1nc(NCCC(=O)O)c2oc3ccccc3c2n1 | 0 | 0
O=C(/C=C/c1cccs1)NCC1CCN(C(=O)c2cc3ccccc3o2)CC1 | 0 | +
COc1ccc(-c2csc(NC(=O)c3ccc(S(=O)(=O)C(C)C)cc3)n2)c(OC)c1 | 0 | 0
O=C(CCCCn1c(=O)c2ccccc2n(CC(=O)NC2CCCCC2)c1=O)NCc1cccs1 | 0 | +
O=C(Nc1ccc2ncsc2c1)c1ccc(C(=O)c2ccccc2)cc1 | 0 | 0
CCOc1ccccc1C(=O)NC1CC(=O)N(c2ccc(C)c(C)c2)C1 (stereo not drawn) | - | +
O=C(CCCCn1c(=O)[nH]c2ccccc2c1=O)N1CCN(c2ccccc2)CC1 | 0 | 0
O=c1nc(SCc2ccc(Br)cc2)c2c(n1CC1CCCO1)CCCC2 (stereo not drawn) | 0 | +
Cc1ccccc1-c1ccc(SCC(=O)NCc2ccc3c(c2)OCO3)nn1 | 0 | +
O=S(=O)(NCC1COC2(CCCCC2)O1)c1cc(F)ccc1F (stereo not drawn) | 0 | +
O=C(CCCCn1c(=O)[nH]c2ccccc2c1=O)NC1CCCCCC1 | 0 | 0
COC(=O)N1CCC(CNC(=O)/C=C/c2cccs2)CC1 | 0 | 0
O=C(NCC1CCN(C(=O)c2ccccc2F)CC1)c1ccc2nsnc2c1 | 0 | 0
O=C(c1ccc([N+](=O)[O-])s1)N(CCN1CCOCC1)c1nc2c(F)cccc2s1 | 0 | 0
Cc1ccsc1C(O)CNC(=O)CSCc1ccccc1 (stereo not drawn) | 0 | 0
Cc1nn(C(C)(C)C)c(OC(=O)c2ccccc2Br)c1S(=O)(=O)c1ccccc1 | - | +
NC(=O)c1ccccc1NC(=O)CS(=O)(=O)c1ccc2c(c1)S(=O)(=O)N=CN2 | - | 0
O=C(Nc1cccc([N+](=O)[O-])c1)C(=O)N1CCN(c2cccc(Cl)c2)CC1 | - | +
Cc1ccc(N2CC(c3nc4ccccc4n3Cc3ccccc3C)CC2=O)cc1 (stereo not drawn) | - | 0
COc1cccc(NC(=O)N2CCN(Cc3nc(-c4ccco4)cs3)CC2)c1 | 0 | 0
COCCn1c(=O)c2c(nc(-n3nc(C)cc3C)n2C)n(C)c1=O | - | +
CCC(CC)C(=O)Nc1cc(C)nn1-c1nc2c(cnn2-c2ccc(Cl)cc2)c(=O)[nH]1 | 0 | -
CS(=O)(=O)c1cccc2sc(N3CCN(C(=O)c4cc5ccccc5o4)CC3)nc12 | - | 0
Cc1cccc2sc(NC(=O)c3ccno3)nc12 | 0 | 0
COc1cc(OC)cc(C(=O)Oc2c(S(=O)(=O)c3ccc(C)cc3)c(C)nn2C(C)(C)C)c1 | - | +
SMILES | GIRK2 activator | AMPAR-TARP mod
COCCn1c(=O)c2c(nc3n2CC(C)CN3c2ccc(Br)cc2)n(C)c1=O (stereo not drawn) | - | +
CC(=O)NS(=O)(=O)c1ccc(NC(=O)c2csc(-c3cnccn3)n2)cc1 | 0 | +
COc1ccccc1-c1ccc(=O)n(Cc2cccc3ccccc23)n1 | 0 | 0
CC1=NN(c2ccccc2)C(=O)C1C(=O)c1ccc(S(=O)(=O)N2CCCCC2)cc1 (stereo not drawn) | 0 | 0
CCOC(=O)c1csc(NC(=O)c2ccc(=O)n(Cc3cccc(F)c3)n2)n1 | 0 | +
O=C(Nc1ccc(-n2cnnn2)cc1)c1csc(-c2cnccn2)n1 | 0 | 0
Cn1c(=O)c2cc(C(=O)Nc3ccc(Oc4ccccc4)cc3)sc2n(C)c1=O | 0 | 0
CCOc1ccccc1NC(=O)Cn1c(=O)n(C(C)C)c(=O)c2nscc21 | 0 | +
CCOc1ccccc1NC(=O)Cc1csc(Nc2cccc(Cl)c2)n1 | 0 | 0
CCn1c(SCC(=O)N2CCN(C(c3ccccc3)c3ccccc3)CC2)nc2ccccc2c1=O | - | +
COc1ccc(CCNC(=O)Nc2ccc3c(c2)N(S(=O)(=O)c2ccccc2)CCC3)cc1 | - | +
COc1cccc(OCC(=O)Nc2cc(C)nn2-c2nc3c(cnn3-c3cccc(C)c3C)c(=O)[nH]2)c1 | 0 | 0
Cc1ccc(S(=O)(=O)NCc2ccccc2)c(C)c1N(C)S(=O)(=O)c1ccccc1 | - | 0
Cc1ccc2nc(NC(=O)c3ccc(=O)n(Cc4cccc(F)c4)n3)sc2c1 | 0 | 0
Cc1nc(NCCNC(=O)c2ncccn2)cc(N2CCOCC2)n1 | 0 | +
C=CCN1CC(c2nc3ccccc3n2Cc2cc(C)ccc2C)CC1=O (stereo not drawn) | - | +
CCOc1ccc(OCC(=O)N2CCN(c3nccn3-c3ccc(C)cc3)CC2)cc1 | 0 | 0
COCCn1c(=NC(=O)CCS(=O)(=O)c2ccc(OC)cc2)sc2cc(F)cc(F)c21 | 0 | 0
COc1ccc(OC)c(-c2ccc(=O)n(CCNC(=O)Nc3ccccc3)n2)c1 | 0 | 0
